From PubChem BioAssay AID2501 (Southern Research Specialized Biocontainment Screening …, 2010)
The campaign covered roughly 2,200 compounds. About 1,200 (55%) were called active. No cut-off is given here; in the data, nearly all actives have IC50 up to about 92 µM. The set was probably picked from earlier hits. Some of the results follow.

Experiment: counter assay for TAg ATPase ADP read-out – biochemical, ADP-Hunter, fluorescence, counter-screen (AID 2501);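 note: purified T antigen ATPase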
Conditions: series mostly up to 100 µM

Structure (SMILES)	IC50
OC(COc1ccc2cc(Br)ccc2c1)CN1CCCC1 (centres undefined)	inactive
COc1cc(/C=C2\SC(=S)N(C(C(=O)O)c3ccccc3)C2=O)ccc1O (centres undefined)	7.98 µM (active)
Cc1ccc(N(C=NC#N)CC(=O)N2CCN(c3ccccc3)CC2)cc1	inactive
COc1ccccc1N/C=C/C(=C(C#N)C#N)N(C)C	inactive
COc1ccc(N2CSC3=C(C#N)C(c4cc(OC)ccc4OC)CC(=O)N3C2)c(OC)c1 (centres undefined)	9.09 µM (active)
COc1ccc(CCNC(=O)CSc2nncs2)cc1	inactive
O=C(CNS(=O)(=O)c1cccc(Cl)c1)OCc1csc(-c2ccccc2)n1	inactive
CCOc1cc(C(c2c(C)[nH][nH]c2=O)c2c(C)[nH][nH]c2=O)ccc1O	4.65 µM (active)
COc1cc(C2OCC3C(c4ccc(OC5OC(CO)C(O)C(O)C5O)c(OC)c4)OCC23)ccc1O (centres undefined)	8.74 µM (active)
Cc1c(N2C(=O)/C(=C\c3ccccc3O)SC2=S)c(=O)n(-c2ccccc2)n1C	54.7 µM (active)
COc1ccc2c(c1)c(C(=O)N/N=C/c1ccc(O)c(O)c1)c(C)n2C	14.6 µM (active)
O=C(CCl)Nc1ccc(N2CCCCCC2)cc1	0.76 µM (active)
Clc1ccccc1CSc1nnc(-c2ccco2)c(-c2ccco2)n1	inactive
CCOC(=O)CN1C(=O)CC(c2ccc([N+](=O)[O-])cc2)C1=O (centres undefined)	inactive
O=C1NC(=Nc2ccc(O)cc2)S/C1=C\C=C\c1ccco1	3.48 µM (active)
Cc1ccc(OCCC(=O)N2CCN(c3ccc(O)cc3)CC2)cc1	4.43 µM (active)
O=C(NCc1ccco1)Nc1cccs1	inactive
O=C(CSc1nc2ccccc2c(=O)[nH]1)c1ccc(O)c(O)c1	9.7 µM (active)
COCCN(C(=O)COC(=O)c1cc2c(s1)CCC2)c1c(N)n(Cc2ccccc2)c(=O)[nH]c1=O	inactive
COc1ccc(C2=CC3=C(Br)C(=O)C(C)(OC(=O)c4ccc(Cl)nc4)C(=O)C3=CO2)cc1 (centres undefined)	inactive
Cc1ccc(C(=O)N(Cc2ccc3c(c2)OCO3)Cc2nc3ccccc3c(=O)[nH]2)cc1	inactive
CC12CCC(C/C1=N/O)C2(C)C (centres undefined)	inactive
Cc1cc(C)n(CCc2nc(-c3ccco3)cs2)n1	inactive
S=c1[nH]nc(NCCCN2CCOCC2)s1	52.3 µM (active)
O=C(NCc1cccnc1)C(=O)Nc1cc2c3c(c1)CC(=O)N3CCC2	inactive

Structure (SMILES)	IC50
NS(=O)(=O)c1ccc(N=Nc2c[nH]c(=O)c(O)c2)cc1	7.75 µM (active)
CCOc1ccc(NCc2cccn2-c2nnc(N3CCC(C(=O)NCCCN4CC(C)CC(C)C4)CC3)s2)cc1 (centres undefined)	7.15 µM (active)
NC(=O)c1ccc(N2CCN(c3ccc(O)cc3)CC2)c([N+](=O)[O-])c1	7.83 µM (active)
CCCc1cc(=O)oc2cc(C)c(CN3CCCC3)c(O)c12	inactive
N#Cc1c(-c2ccco2)cc(-c2ccccc2)[nH]c1=O	inactive
CN(C)c1ccc(NC(=O)Cn2ncn3c(cc4ccccc43)c2=O)cc1	10.4 µM (active)
NC(=O)NCCCC(=O)OCC(=O)c1ccc2ccccc2c1	inactive
COc1cc(/C=N/N=C2/C(=O)Nc3ccccc32)ccc1O	4.52 µM (active)
O=C(Nc1ccc2nc(-c3ccco3)c(-c3ccco3)nc2c1)NC1CC1	inactive
N#Cc1c(SCC(=O)Nc2nncs2)sc2c(O)cc(=O)[nH]c12	inactive
COc1cc(/C=N/Nc2nc3ccccc3[nH]c2=O)ccc1O	8.65 µM (active)
O=C1/C(=C/c2ccco2)SC(=S)N1CCC(=O)N1CCCCC1CCO (centres undefined)	inactive
COc1cc(/C=N/NC(=O)c2cc(C3CC3)[nH]n2)ccc1O	3.26 µM (active)
Brc1ccc(-c2nn3c(-c4ccco4)nnc3s2)o1	inactive
O=C1SC(SCc2ccccc2)=N/C1=C\c1ccco1	inactive
COC(=O)Nc1ccc(S(=O)(=O)N2CCCC(C(=O)N3CCOCC3)C2)cc1 (centres undefined)	inactive
CCOc1ccc(CCNC(=O)c2cc(-c3ccccc3)c(N3CCOCC3)s2)cc1OCC	inactive
CCOc1cc(CNc2ccc(N3CCN(C(C)=O)CC3)cc2)cc(Br)c1OC	5.42 µM (active)
O=C(OCC1O[C@@H](OC(=O)c2cc(O)c(O)c(O)c2)[C@@H](OC(=O)c2cc(O)c(O)c(O)c2)[C@@H](OC(=O)c2cc(O)c(O)c(O)c2)[C@@H]1OC(=O)c1cc(O)c(O)c(O)c1)c1cc(O)c(O)c(O)c1 (some centres undefined)	inactive
CC(C)Nc1nc(Cl)nc(Nc2ccccc2)n1	inactive
NNC(=O)c1sc2cc(C(F)(F)F)cnc2c1-c1ccccn1	inactive
Cc1ccc2oc(C(=O)Nc3nonc3C)c(C)c2c1	inactive
Cc1cc(-c2nc3c4c5c(sc4[nH]c(=O)n3n2)CCC5)c(C)o1	inactive
Cc1cc2nc3ccc(N(C)C)cc3nc2cc1N	90.6 µM (active)
CC(=O)O[C@H]1C[C@@]2(C)[C@@H](C[C@@H](O)[C@H]3[C@@]4(C)CC[C@@H](O)[C@@H](C)[C@@H]4CC[C@@]32C)/C1=C(\CCC=C(C)C)C(=O)O	inactive

Structure (SMILES)	IC50
O=C1Nc2ccccc2/C1=N\N=C\c1ccc(O)c(O)c1	8.1 µM (active)
CCOc1ccccc1NC(=O)COC(=O)c1cccc(-c2ccc(OC(C)=O)cc2)c1	inactive
COc1ccc(-c2cc(=O)oc3c(O)c(O)ccc23)cc1	8.96 µM (active)
CCOc1ccc(NCc2nnc(SCC(=O)Nc3cc(C)on3)n2-c2ccc(OC)cc2)cc1	13.5 µM (active)
O=C(CC(Sc1ccc(Br)cc1)C(=O)O)c1ccc(Br)cc1 (centres undefined)	inactive
Nc1n[nH]c(=S)n1/N=C1/C(=O)Nc2ccccc21	9.5 µM (active)
CCN(CC)c1ccc(NC(=O)CCNS(=O)(=O)c2ccc3c(c2)CCC(=O)N3)c(C)c1	7.36 µM (active)
CC(C)CCNC(=O)CCCc1ccccc1	inactive
Cc1csc(N/N=C/c2ccc(O)c([N+](=O)[O-])c2)n1	13.2 µM (active)
O=C1c2ccccc2NC2(CCCCC2)N1c1ccc(O)cc1	5.01 µM (active)
O=C(O)c1ccc(Nc2cc(Cl)c3nonc3c2[N+](=O)[O-])cc1	inactive
Cc1ccsc1C(=O)NCc1ccccc1Cl	81.4 µM (active)
COc1cc(NS(=O)(=O)c2ccc(NC(=S)NC(=O)/C=C/c3ccco3)cc2)ncn1	inactive
C/C(=N/OC(=O)C1CC1)c1cc(-c2ccc(Cl)cc2)no1	inactive
C/C(CC(=O)Nc1ccc(N(C)C)cc1)=N\NC(=O)c1ccc([N+](=O)[O-])cc1Cl	6.47 µM (active)
C=CS(=O)c1sc(Cl)c(N2CCOCC2)c1[N+](=O)[O-] (centres undefined)	inactive
COc1cc(/C=c2\sc3n(c2=O)CCCN=3)ccc1O	4.98 µM (active)
CNc1n[nH]c(=S)s1	92.7 µM (active)
Cc1cc2cc3c(N)[nH]nc3nc2cc1C	6.68 µM (active)
CCOc1cc(/C=C2\SC(=O)N=C2N)ccc1O	4.18 µM (active)
O=C(NCc1ccco1)C1CC(=O)N(c2ccc(O)cc2)C1 (centres undefined)	6.48 µM (active)
CC(C)(C)OC(=O)N/N=C/c1ccc(N2CCOCC2)s1	8.25 µM (active)
Cc1ccsc1C=Nc1ccc(O)cc1	5.76 µM (active)
O=C(C1=C[C@H](C2CCCCC2)C[C@H](OCCCCO)O1)N1CCN(Cc2ccc3c(c2)OCO3)CC1	inactive
Cc1ccc(C2C=NN(c3ccccc3)C2=O)cc1 (centres undefined)	12.2 µM (active)

Structure (SMILES)	IC50
O=C1NC(=S)S/C1=C/c1ccc(N2CCOCC2)o1	18.9 µM (active)
CCN(CC)S(=O)(=O)c1ccc(N2CCCCC2)c(NC(=O)/C=C/c2cc(OC)c(OC)c(OC)c2)c1	inactive
COCCNC(=O)C(=O)Nc1ccc(Cl)cc1C	inactive
CCSC1(SCC)N=C(N)C2(C#N)C(c3ccc(OC)c(OC)c3OC)C12C#N (centres undefined)	96.4 µM (active)
Cc1nc(SCC(=O)N2CCOCC2)c2ccsc2n1	inactive
S=c1[nH]nc(-c2n[nH]c3c2CCC3)n1/N=C/C=C/c1ccco1	28.2 µM (active)
O=c1c2cc(O)c(O)cc2oc2cc(O)c(C3OC(CO)C(O)C(O)C3O)c(O)c12 (centres undefined)	6.35 µM (active)
CCOC(=O)c1ccc(CSc2nnc(-c3ccncc3)n2N)cc1	inactive
O=C(CSc1cccc2cccnc12)N/N=C/c1ccc(O)cc1	4.35 µM (active)
COc1ccccc1CNC(=O)c1ccc(CS(=O)Cc2cccc(Cl)c2)o1 (centres undefined)	12.8 µM (active)
O=C(CCC(=O)N1CCN(c2ccc(O)cc2)CC1)c1cccs1	2.87 µM (active)
Cc1nnc(C)c2c(C)n(-c3ccc4ncccc4c3)c(C)c12	inactive
Nc1nc[nH]c(=O)c1N=Cc1ccccc1	12.2 µM (active)
c1coc(-c2nc(-c3ccco3)c(-c3ccco3)nc2-c2ccco2)c1	inactive
COc1ccc(N2CCN(C(=O)NC3CC(=O)N(c4ccc(OC)cc4)C3)CC2)cc1 (centres undefined)	26.8 µM (active)
O=c1[nH]c(=S)[nH]c2c1C(c1ccc(Br)cc1)c1c([nH]c(=S)[nH]c1=O)O2	inactive
CC(C)(C)n1nc2c(c1NC(=O)c1ccccc1S(=O)(=O)C(F)F)CS(=O)(=O)C2	inactive
CCN(CC)c1ccc(/C=C2\C(=O)N(c3nnc(C)c(=O)[nH]3)N=C2C)cc1	inactive
CCN1C(=O)C2(C(C(=O)c3cc4ccccc4o3)=C(O)C(=O)N2CCCN(C)C)c2ccccc21 (centres undefined)	31.5 µM (active)
O=C(NCc1cccs1)Nc1cc(Cl)ccc1Cl	91.1 µM (active)
COc1ccc(C(=O)Nc2ccc3c(c2)CCCN3C(=O)c2cccs2)c(OC)c1	inactive
Cc1ccc(-n2ncc3c(N4CCN(c5ccc(F)cc5)CC4)ncnc32)c(C)c1	inactive
O=c1oc2ccccc2c2oc3cc(O)c(O)cc3c12	8.13 µM (active)
O=c1cc(-c2ccc(O)cc2)oc2c(C3OCC(O)C(O)C3O)c(O)c(C3OC(CO)C(O)C(O)C3O)c(O)c12 (centres undefined)	17.3 µM (active)
